Test results as given in PubChem BioAssay (NCATS).
Inconclusive results are not listed. Active and inactive are the calls of the source. Unless noted, calls come from the whole dose curve; as a rule, active = well fitted curve in the direction sought with a large enough effect; inconclusive = small, poorly fitted or top-dose-only effect, or another doubt; inactive = no such curve, though single readings can be large; an effect the other way counts as inactive or inconclusive.

Tests used:
[1] = target: Mitogen-activated protein kinase 10 (Mus musculus) (UniProt Q61831); experiment: JNK3 AlphaScreen Assay (AID 530; active = well fitted curve in either direction with a large enough effect, not every such curve was filed as active;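 note: kinase came from lysate of stimulated human HepG2 cells; signal reports phosphorylation of biotinylated GST-cJun 1-79 at Ser73 with 10 µM ATP; series mostly up to about 57 µM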)
How it was run: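 Room-temperature AlphaScreen kinase assay; pre-activated HepG2 lysate as JNK3 source, biotin-GST-cJun(1-79) substrate, 10 uM ATP, compound 15 min preincubation.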

[2] = Cell Viability - N2a (AID 540); note: nearly all actives have a fitted effect of over 45% in size
How it was run: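 Mouse neuroblastoma N2a cells (1500/well) were preincubated 5 hr at 37 °C, then exposed to compounds for 40 hr at 37 °C in complete medium. Viability was read as intracellular ATP by CellTiter-Glo luminescence; AC50 from Hill fits.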

[3] = Cell Viability - HUV-EC-C (AID 542); note: nearly all actives have a fitted effect of over 35% in size
How it was run: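 HUV-EC-C normal human vascular endothelial cells, 1000 cells/well, pre-incubated 5 hr at 37 °C, then exposed to compounds for 40 hr at 37 °C in complete medium. Viability measured as intracellular ATP by CellTiter-Glo luminescence; AC50 from Hill fits.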

[4] = Cell Viability - H-4-II-E (AID 543); note: nearly all actives have a fitted effect of over 35% in size
How it was run: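 Rat hepatoma H-4-II-E cells (1500/well) were plated, incubated 5 hr at 37 °C, then exposed to compounds for 40 hr at 37 °C. Cellular ATP was read by CellTiter-Glo luminescence; AC50 came from Hill-equation fits of concentration-response data.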

[5] = Cell Viability - Renal Proximal Tubule (AID 545); note: nearly all actives have a fitted effect of over 40% in size
How it was run: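 In this qHTS format, normal rat kidney-derived proximal tubule cells in complete culture medium receive compound titrations, then sit 40 hours at 37 °C before luciferase-based ATP quantitation; potency is reported as AC50 from concentration-response curves.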

[6] = Cell Viability - Mesenchymal (AID 546);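 note: cells exposed to compound for 40 hours before reading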
How it was run: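 AC50 values reflect the drop in intracellular ATP in a human kidney mesenchymal line derived from normal glomeruli. Treatment lasts 40 hr at 37 °C in complete medium, and the signal comes from CellTiter-Glo luminescence.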

[7] = Cellular Toxicity (caspase-3) HepG2 (AID 654);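 note: cells exposed to compound for 16 hours before reading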
How it was run: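 HepG2 cells (1500/well) in complete medium were treated with compounds for 16 hr at 37 °C. Caspase-3/7 activity was then read as luminescence from peptide-aminoluciferin cleavage. AC50 came from Hill fits, normalized to DMSO and 100 uM tamoxifen.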

[8] = Cellular Toxicity (caspase-3) Jurkat (AID 655);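 note: cells exposed to compound for 16 h at 37 °C before reading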
How it was run: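 qHTS in human Jurkat T-cell leukemia line: 16 hr compound treatment at 37 °C, caspase-3/7 activity measured by Caspase-Glo luminescence. AC50 derived from Hill equation.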

[9] = Cellular Toxicity (caspase-3) HUV-EC-C (AID 656)
How it was run: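 Concentration-dependent caspase 3/7 induction was assessed in HUV-EC-C cells exposed for 16 hours. Data scaled between DMSO and tamoxifen (100 uM) controls.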

[10] = Cellular Toxicity (caspase-3) SHSY5Y (AID 657)
How it was run: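 Readout: caspase-cleaved peptide-aminoluciferin substrate driving luciferase light in SH-SY5Y neuroblastoma cells after 16 h treatment. Response normalized to DMSO and 10 uM staurosporine controls.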

[11] = Cellular Toxicity (caspase-3) BJ (AID 658)
How it was run: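 Readout: Caspase-Glo 3/7 luminescence increase in BJ cells after 16 hr treatment at 37 °C. Staurosporine and tamoxifen served as positive controls; AC50 values came from Hill modelling of data normalized to DMSO and 10 uM staurosporine.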

[12] = Cellular Toxicity (caspase-3) MRC-5 (AID 659)
How it was run: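 Concentration-dependent caspase 3/7 activation is measured in human normal lung fibroblasts (MRC-5) following 16-hour treatment. AC50 values come from standard Hill-equation modeling of luminescence normalized to DMSO and 10 uM staurosporine.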

[13] = Cellular Toxicity (caspase-3) Mesangial (AID 660);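 note: cells exposed to compound for 16 h before the caspase read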
How it was run: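 Human renal glomerular mesangial cells (1000/well) were treated with compounds for 16 h at 37 °C in complete medium, then caspase 3/7 activity was read by Caspase-Glo luminescence. Data were normalized to DMSO and 100 uM tamoxifen; AC50 from Hill fits.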

[14] = Cellular Toxicity (caspase-3) SK-N-SH (AID 661)
How it was run: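 SK-N-SH human neuroblastoma cells (1500/well) were treated with compounds for 16 hr at 37 °C in complete medium; caspase 3/7 activity was read by Caspase-Glo luminescence. AC50 came from Hill fits of data normalized to DMSO and 10 uM staurosporine.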

[15] = Cellular Toxicity (caspase-3) H-4-II-E (AID 663);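 note: cells exposed to compound for 16 hr before readout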
How it was run: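 Apoptosis induction is scored as increased luminescence from caspase 3/7 substrate cleavage in rat hepatoma H-4-II-E cells exposed to compound for 16 hr. Activity is scaled between DMSO and 100 uM tamoxifen.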

[16] = Cellular Toxicity (caspase-3) Hek293 (AID 664);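 note: cells exposed to compound for 16 h at 37 °C before readout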
How it was run: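 HEK293 cells were exposed to compounds in complete medium for 16 hr at 37 °C, then caspase-3/7 activity was read by Caspase-Glo 3/7 luminescence after 20 min at room temperature. Data normalized to DMSO and 100 uM tamoxifen; AC50 from Hill fits.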

[17] = target: 3',5'-cyclic-AMP phosphodiesterase 4B (Homo sapiens) (UniProt Q07343); experiment: qHTS Assay for Inhibitors of PDE-IV (AID 607; active = well fitted activation curve with a large enough effect in the main read-out, with a control signal flat, not every such curve was filed as active)
Chain of 3',5'-cyclic-AMP phosphodiesterase 4B (Homo sapiens) (Q07343 whole entry, looked up): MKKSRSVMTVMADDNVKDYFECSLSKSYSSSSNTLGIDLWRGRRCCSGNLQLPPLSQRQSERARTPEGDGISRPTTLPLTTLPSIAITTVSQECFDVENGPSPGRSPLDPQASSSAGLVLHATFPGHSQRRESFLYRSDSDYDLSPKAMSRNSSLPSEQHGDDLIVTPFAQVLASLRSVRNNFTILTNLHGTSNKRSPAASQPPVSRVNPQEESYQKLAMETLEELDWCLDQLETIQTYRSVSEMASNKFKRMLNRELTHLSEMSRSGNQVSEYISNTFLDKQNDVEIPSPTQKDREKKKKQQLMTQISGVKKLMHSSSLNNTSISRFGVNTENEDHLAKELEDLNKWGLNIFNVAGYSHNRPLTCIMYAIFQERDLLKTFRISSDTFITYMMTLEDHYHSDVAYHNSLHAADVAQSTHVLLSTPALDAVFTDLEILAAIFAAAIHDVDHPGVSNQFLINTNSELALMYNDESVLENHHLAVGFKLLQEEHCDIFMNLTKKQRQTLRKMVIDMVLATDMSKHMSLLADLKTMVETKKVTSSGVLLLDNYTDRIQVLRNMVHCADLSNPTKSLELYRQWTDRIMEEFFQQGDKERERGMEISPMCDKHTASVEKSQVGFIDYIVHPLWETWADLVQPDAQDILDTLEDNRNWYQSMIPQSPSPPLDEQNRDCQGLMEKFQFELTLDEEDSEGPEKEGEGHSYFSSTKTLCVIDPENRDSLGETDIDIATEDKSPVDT
How it was run: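 HEK293 ACTOne cells with CNG channel (1000/well), endogenous PDE4; membrane potential dye, compounds up to 22.9 uM final. Fluorescence Ex 535/Em 590; RO 20-1724 (100 uM final) as reference.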

[18] = target: Glucocorticoid receptor (Homo sapiens) (UniProt P04150); experiment: GR-GFP Redistribution (AID 450;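 active = compounds whose dose series gives a full or clear partial fitted curve of increased nuclear translocation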; note: potency is the fitted concentration of half-maximal effect); conditions: U2OS GR-GFP nuclear translocation, laser cytometry, 2 h
Chain of Glucocorticoid receptor (Homo sapiens) (P04150 whole entry, looked up, the tested form may be a part): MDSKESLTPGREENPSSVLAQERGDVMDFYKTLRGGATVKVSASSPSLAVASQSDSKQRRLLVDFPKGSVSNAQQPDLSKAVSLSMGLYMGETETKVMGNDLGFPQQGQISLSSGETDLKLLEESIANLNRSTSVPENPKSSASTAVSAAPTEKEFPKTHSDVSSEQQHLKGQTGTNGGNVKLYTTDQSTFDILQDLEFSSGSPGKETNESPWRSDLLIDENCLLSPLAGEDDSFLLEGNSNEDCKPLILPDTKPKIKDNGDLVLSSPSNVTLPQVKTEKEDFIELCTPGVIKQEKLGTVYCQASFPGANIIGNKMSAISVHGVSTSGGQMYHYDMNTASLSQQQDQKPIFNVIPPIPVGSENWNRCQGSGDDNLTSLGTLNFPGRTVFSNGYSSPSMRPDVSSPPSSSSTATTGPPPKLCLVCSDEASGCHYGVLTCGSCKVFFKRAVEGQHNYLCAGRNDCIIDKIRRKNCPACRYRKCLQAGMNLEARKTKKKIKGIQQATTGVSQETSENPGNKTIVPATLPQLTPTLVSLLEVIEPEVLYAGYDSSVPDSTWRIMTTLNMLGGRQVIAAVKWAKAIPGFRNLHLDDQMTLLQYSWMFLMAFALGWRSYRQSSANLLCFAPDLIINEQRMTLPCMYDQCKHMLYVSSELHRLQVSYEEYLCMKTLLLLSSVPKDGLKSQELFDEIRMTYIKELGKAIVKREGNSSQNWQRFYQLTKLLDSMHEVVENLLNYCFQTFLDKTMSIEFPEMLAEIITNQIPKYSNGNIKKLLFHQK

[19] = target: Glucocorticoid receptor (Homo sapiens) (UniProt P04150); experiment: GR-EFC Redistribution (AID 451; calls by dose curve; note: potency is the fitted concentration of half-maximal effect); conditions: CHO-K1 GR-EFC translocation, beta-gal luminescence, 2 h
How it was run: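 Translocation of GR-ED fusion to nuclear EA restores b-gal, read by luminescence after 1 h room-temperature detection. Engineered CHO-K1 biosensor cells, 1,000/well, exposed 2 h at 37 C to titrations up to 46 uM final.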

[20] = Cell Viability - NIH 3T3 (AID 541); note: nearly all actives have a fitted effect of over 25% in size
How it was run: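 NIH 3T3 mouse embryo fibroblasts (1000 cells/well) were plated in complete medium and treated with compound for 40 hr at 37 °C. Viability was read as intracellular ATP by CellTiter-Glo luminescence; AC50 values came from Hill-equation fits of concentration-response data.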

Measured: Potency

CCN(CC)C(=O)c1cccc(C)c1
not listed: [17] | [18] | [19] | [20]
inactive: all other assays above

CC[N+](CC)(CC(=O)Nc1c(C)cccc1C)Cc1ccccc1
inactive: [1] | [17]

NC(N)=NS(=O)(=O)c1ccc(N)cc1
inactive: [18] > 20.6 µM | [19] > 20.6 µM | [1] | [17]

CC(C)(C)C(=O)OCOC(=O)[C@@H]1N2C(=O)[C@@H](NC(=O)[C@H](N)c3ccccc3)[C@H]2SC1(C)C
inactive: [1] | [17]

Cc1ncc(CO)c(CN)c1O
inactive: [1] | [17]

CC(=O)Nc1cccc(O)c1
not listed: [17] | [18] | [19]
inactive: all other assays above

CC(=O)Nc1ccccc1
not listed: [17] | [18] | [19]
inactive: all other assays above

COc1ccc(O)cc1
not listed: [2] | [17] | [18] | [19] | [20]
inactive: all other assays above

CCCC(O)C(CC)CO (centres undefined)
not listed: [17] | [18] | [19]
inactive: all other assays above

O=C1C(c2[nH]c3ccccc3c2O)=Nc2ccccc21
not listed: [1] | [17] | [18] | [19] | [20]
inactive: all other assays above

O=C1c2cccc(O)c2C(=O)c2c(O)cccc21
not listed: [1] | [17] | [18] | [19] | [20]
inactive: all other assays above

CC1CC(OC(=O)c2ccccc2O)CC(C)(C)C1 (centres undefined)
not listed: [17] | [18] | [19]
inactive: all other assays above

CCCCC1(COC(=O)CCC(=O)O)C(=O)N(c2ccccc2)N(c2ccccc2)C1=O
inactive: [1] | [17]

CC[N+](C)(CC)CCOC(=O)C1c2ccccc2Oc2ccccc21
inactive: [1] | [17]

FC(F)(F)C(Cl)Br (centres undefined)
not listed: [17] | [18] | [19]
inactive: all other assays above

O=C(O)CCCCC1CCSS1 (centres undefined)
not listed: [17] | [18] | [19]
inactive: all other assays above

Nc1ccc(S(=O)(=O)c2ccc(N)cc2)cc1
not listed: [18] | [19] | [20]
inactive: all other assays above
